Source: PubChem BioAssay (NCI)
This is part of a sample that, as a whole, favours compounds with a hit. Of some 83,000 tested, about 20% had one in any assay.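 Plates (96-well) were seeded with cells, treated with compound at one concentration, and incubated for 48 hours before percent growth was determined.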 Values without a mark were called inactive. The source made the active and inactive calls. How the source made its calls: active means growth percent below 10; inactive means the rest.

Test system: SW-620 colon
Assay: NCI-60 one-dose screen, 48 h (100 = growth as untreated, 0 = no growth, -100 = all killed)
Conditions: 10 µM unless noted

Row | SMILES | growth
1 | COC(=O)c1cc(-c2cccs2)c(C#N)c(N)c1C#N | 102%
2 | Cc1cc(Nc2nc(C(=O)Nc3ccccc3)nc3ccccc23)n[nH]1 | 77.5%
3 | CNC(C)=O | 105%
4 | CN(C)c1ccc(-c2ccc(-c3ccc(C(=N)N)cn3)o2)cc1 | -72.6% (active)
5 | CCN1C(=O)N(CC)C2C1NN=c1s/c(=C\c3cccc(F)c3)c(=O)n12 (stereo not drawn) | 28.5%
6 | O=C(CC(O)c1ccncc1)c1ccccc1 (stereo not drawn) | 109%
7 | CCN1C(=S)N(CC)C2Nn3c(s/c(=C4\C(=O)N(C)c5ccccc54)c3=O)=NC21 (stereo not drawn) | 41.1%
8 | O=C(Nc1ccc(Cl)cc1)c1cc(-c2ccc(F)cc2)c2sc(=O)[nH]c2n1 | 14.5%
9 | C#CCN1C(=O)/C(=c2\sc3n(c2=O)NC2C(N=3)N(CC)C(=O)N2CC)c2ccccc21 (stereo not drawn) | 41%
10 | C=C1C(=O)O[C@H]2[C@H]1CC/C(COC(=O)NCc1cc(OC)cc(OC)c1)=C\CC[C@@]1(C)O[C@@H]21 | -50.5% (active)
11 | COc1ccc(C2CC(=O)Nc3c2c(C)nn3-c2nc3ccccc3[nH]2)cc1OC (stereo not drawn) | 78.3%
12 | COc1ccc(NC(=O)CSc2nc3ccccc3c(=O)n2Cc2cc(OC)c(OC)c(OC)c2)cc1 | 104%
13 | COc1cccc(NC(=O)Cn2cc3c(=O)oc4ccccc4c3n2)c1 | 103%
14 | CCCCCC(=O)OCc1ccccc1 | 98.1%
15 | CCCCCCCCCN1C(=O)/C(=c2\sc3n(c2=O)C2C(NN=3)N(CC)C(=O)N2CC)c2ccccc21 (stereo not drawn) | 30.5%
16 | Nc1c(C(=O)Nc2cccc([N+](=O)[O-])c2)sc2nc3c(cc12)C(O)CCC3 (stereo not drawn) | 37.9%
17 | COc1ccc(/C=c2\sc3n(c2=O)C2C(NN=3)N(C)C(=O)N2C)cc1 (stereo not drawn) | 23.5%
18 | CC(Br)C(O)c1cc2c(cc1Br)OCO2 (stereo not drawn) | 104%
19 | CC/C=C\C/C=C\C[C@H]1C/C=C2/C(=O)C=C[C@H]2C/C=C\CCC(=O)O1 | -4.82% (active)

Row | SMILES | growth
20 | CCN(C(=O)c1cc2ccccc2[nH]1)[C@H]1CCC[C@@H](NCc2ccc(OC)cc2)C1 | 91.2%
21 | COc1ccc(NC(=O)/N=c2\oc3c(OC)cccc3cc2-c2cc3ccccc3[nH]2)cc1 | 70.3%
22 | COc1ccc(/C=N/NC(=O)Cn2c(Cc3cccc4ccccc34)nc3ccccc32)cc1 | 109%
23 | COc1cccc2cc(-c3cc4ccccc4[nH]3)/c(=N/C(=S)Nc3ccccc3)oc12 | 74.1%
24 | CCCCCCCCCCCCOB(OCCCCCCCCCCCC)OCCCCCCCCCCCC | 117%
25 | COc1ccc(/C=C/C(=O)OCC(=O)NNC(=O)c2ccccc2)cc1OC | 98.4%
26 | COc1ccc(NC(=S)/N=c2\oc3c(OC)cccc3cc2-c2cc3ccccc3[nH]2)cc1 | 84.3%
27 | Cc1oc2nc[nH]c(=O)c2c1C(=O)/C=C/c1ccc(Cl)cc1 | 8.49% (active)
28 | COc1ccc(Cl)cc1NC(N)=S | 104%
29 | c1ccn2nnnc2c1 | 106%
30 | O=C(/C=C/CN1CCCCC1)Nc1cc2c(Nc3ccc(F)c(Cl)c3F)ncnc2cc1OCCOC(F)F | 10.3%
31 | CCN1C(=O)N(CC)C2Nn3c(s/c(=C4\C(=O)N(C5CCCC5)c5ccccc54)c3=O)=NC21 (stereo not drawn) | 53.9%
32 | C=CCN=C1NC(=O)/C(=C/c2cc(C(C)(C)C)c(O)c(C(C)(C)C)c2)S1 | 63.5%
33 | Nc1c(C(=O)Nc2ccccc2)sc2nc3c(cc12)CCCCC3 | 24.2%
34 | O=C1N=C(c2c(-c3[nH]c(=O)c4ccc(Br)cc4c3O)c(O)c3ccccc3c2O)C(=O)c2cc(Br)ccc21 | -70.7% (active)
35 | CCCCCCCC/C=C\CCCCCCCCOc1ccccc1CCOP(=O)(O)OCC[N+](C)(C)C | 67.8%
36 | CC(C)C[C@H](NC(=O)[C@@H](Cc1ccccc1)n1ccc(Nc2ccccc2)cc1=O)B(O)O | -10.4% (active)
37 | COc1ccc(/C=C2\Oc3cc(OCCN4CCCC4)ccc3C2=O)c(OC)c1 | 79.2%
38 | Oc1ccc(N=Cc2ccccc2)cc1 | 99.9%
